High-throughput results from PubChem.
PAX8 inh HTS = PAX8 transcriptional activity inhibition; RMG-I TPO-luciferase reporter, SteadyGlo, 24 h; inhibition, % at 12.6 µM; 1.2% of 360,000 active;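 active = mean replicate inhibition at least 60% with every replicate also reaching 60%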;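 also: luciferase light reporting Pax8 driven TPO promoter activity; plate controls were median of neutral control wells for no effect and mitoxantrone controls for full effect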
HIV Env fusion = inhibitors of HIV Env-mediated cell fusion | HeLa-JRFL Env/CEM21 cell fusion, luciferase | inhibition, % at 12.3 µM | 1.1% of 360,000 active | AID 651610;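 active = mean replicate inhibition score of at least 50 and every replicate individually at or above 50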;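 also: 0% = plate neutral controls and 100% = maraviroc near 300 nM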
NSD2 inh = NSD2 (human) methyltransferase inhibition; O96028; NSD2 peptide methylation, AlphaScreen, 120 min; inhibition, % at 12.5 µM; 0.54% of 310,000 active; AID 743445; in the data active = inhibition above about 50%
Target sequence (O96028 whole entry, looked up): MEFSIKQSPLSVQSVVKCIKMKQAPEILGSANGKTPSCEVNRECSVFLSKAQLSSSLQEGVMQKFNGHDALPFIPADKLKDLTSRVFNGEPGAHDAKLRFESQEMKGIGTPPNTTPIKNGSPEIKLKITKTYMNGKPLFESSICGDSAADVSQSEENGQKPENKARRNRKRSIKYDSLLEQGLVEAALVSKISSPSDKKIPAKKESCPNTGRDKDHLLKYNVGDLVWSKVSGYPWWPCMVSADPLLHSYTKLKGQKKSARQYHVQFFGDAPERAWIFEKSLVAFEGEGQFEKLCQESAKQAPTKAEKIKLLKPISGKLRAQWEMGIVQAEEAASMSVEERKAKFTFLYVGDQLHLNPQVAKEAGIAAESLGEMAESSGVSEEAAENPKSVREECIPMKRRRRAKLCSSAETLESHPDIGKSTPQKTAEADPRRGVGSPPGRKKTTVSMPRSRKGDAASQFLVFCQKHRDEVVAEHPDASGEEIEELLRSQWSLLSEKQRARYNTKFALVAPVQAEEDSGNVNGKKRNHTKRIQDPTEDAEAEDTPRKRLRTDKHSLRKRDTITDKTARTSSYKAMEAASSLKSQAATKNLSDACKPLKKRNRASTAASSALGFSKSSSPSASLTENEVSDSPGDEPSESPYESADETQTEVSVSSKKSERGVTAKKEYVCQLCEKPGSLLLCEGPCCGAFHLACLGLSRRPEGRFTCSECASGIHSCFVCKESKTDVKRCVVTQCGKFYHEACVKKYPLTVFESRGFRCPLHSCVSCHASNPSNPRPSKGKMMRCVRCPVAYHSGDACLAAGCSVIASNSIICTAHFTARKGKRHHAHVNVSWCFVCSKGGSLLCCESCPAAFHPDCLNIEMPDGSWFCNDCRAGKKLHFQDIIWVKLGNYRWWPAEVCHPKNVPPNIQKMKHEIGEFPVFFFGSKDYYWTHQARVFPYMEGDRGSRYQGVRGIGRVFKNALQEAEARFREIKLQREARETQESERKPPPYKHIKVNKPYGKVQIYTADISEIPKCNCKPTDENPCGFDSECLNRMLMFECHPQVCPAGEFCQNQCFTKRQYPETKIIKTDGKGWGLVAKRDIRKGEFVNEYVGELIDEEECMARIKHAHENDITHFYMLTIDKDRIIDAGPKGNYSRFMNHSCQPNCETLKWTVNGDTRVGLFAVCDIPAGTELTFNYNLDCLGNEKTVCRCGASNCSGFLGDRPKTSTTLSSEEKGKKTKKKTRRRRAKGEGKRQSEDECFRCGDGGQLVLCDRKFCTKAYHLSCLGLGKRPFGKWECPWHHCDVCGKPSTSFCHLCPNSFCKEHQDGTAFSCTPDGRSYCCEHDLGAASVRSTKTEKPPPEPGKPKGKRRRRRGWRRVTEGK
LMP1 NFkB inh = inhibitors of Epstein-Barr LMP1-induced NF-kappaB reporter | LMP1-induced NF-kappaB luciferase reporter cells, luminescence | inhibition, % at 12.5 µM | 0.69% of 350,000 active | AID 504558; in the data active = inhibition above about 41%;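 also: 0% = neutral control wells and 100% = reference inhibitor control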
Shn3 3UTR inh = Schnurri-3 reporter inhibition in Clone20 osteoblasts; Clone20 osteoblast Shn3 3'UTR firefly luciferase, 24 h; inhibition, % at 12.5 µM; 0.52% of 360,000 active; AID 588674;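 active = mean inhibition of at least 75% with every replicate also reaching 75%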;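 also: 0% = median of neutral control wells and 100% = pilot-screen positive control compound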
Glyco luc inh = N-linked glycosylation inhibition; reporter increase, % at 12.5 µM; 0.23% of 360,000 active; D54 ERlucT glycosylation luciferase reporter, 24 h; percent of 100 nM tunicamycin response;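 active = mean luciferase reporter signal, scaled so untreated is 0 and the glycosylation-blocking control 100, at or above a set limit in every replicate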;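 also: luciferase carries N-glycosylation sites so blocking glycosylation raises the light; 0% = median of neutral control wells and 100% = median of 100 nM tunicamycin wells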
An asterisk follows results filed as active; ? = inconclusive; · = not tested or not shown; [ ] = another dose, or the depositor's remark. Most compounds without a hit are left out; they make up all but 2.8% or so of the library.

SMILES | PAX8 inh HTS | HIV Env fusion | NSD2 inh | LMP1 NFkB inh | Shn3 3UTR inh | Glyco luc inh
CN1C(=O)c2cc(NC(=O)c3ccccc3)ccc2OC[C@@H]2O[C@H](CC(=O)NC3CCCC3)CC[C@@H]21 | -25 | · | · | · | · | ·
Cc1onc(-c2ccccc2)c1C(=O)Nc1sc2c(c1C#N)CCC2 | · | 67* | 3 | 15 | -1 | 7
C=CCSc1nc2ccccc2n1C(=O)/C=C/c1cc(OC)c(OC)c(OC)c1 | · | · | -4 | 81* | 97* | -19
C[C@@H]1CN([C@@H](C)CO)C(=O)c2cc(NC(=O)Nc3ccccc3)ccc2O[C@@H](C)CCCCO[C@@H]1CN(C)CC1CCCCC1 | 35 | -1[16.7 µM] | · | · | · | ·
Nc1c(Cl)ncnc1N/N=C/c1ccccn1 | 67* | · | -4 | · | · | ·
CCN=c1scc(-c2cccs2)n1/N=C/c1cc(OC)ccc1O | -150 | 14 | 2 | -27 | -78 | -8
COc1ccc(/C=C2\CCc3ccccc3C2=O)cc1Cn1cccn1 | · | 65* | -3 | -34 | -21 | -4
O=C(C[C@@H]1C=C[C@H](NC(=O)Nc2ccccc2F)[C@@H](CO)O1)NCc1ccc(-c2ccccc2)cc1 | -11 | 8[16.7 µM] | · | · | · | ·
CCOc1ccc2ccccc2c1/C=N/n1cncn1 | -15 | -101 | -1 | -2 | 10 | 5
C[C@H](CO)N1C[C@H](C)[C@H](CN(C)C(=O)Nc2ccc(C(F)(F)F)cc2)Oc2ccc(N(C)C)cc2C1=O | 1 | · | · | · | · | ·
Cc1ccc(C(OCC(O)CNC(C)c2ccccc2)c2ccccc2)cc1 (stereo not given) | 30 | 47 | 5 | -2 | 37 | -7
CN1C[C@@H]2[C@H](c3ccccc31)[C@H](CO)N2Cc1ccccc1Cl | 109* | · | · | · | · | ·
CCCNC(=O)C[C@@H]1C[C@@H]2c3cc(NC(=O)CN(C)C)ccc3O[C@@H]2[C@H](CO)O1 | -3 | 91*[16.7 µM] | · | · | · | ·
COc1ccc(S(=O)(=O)Nc2ccc3c(c2)CC(=O)N([C@@H](C)CO)C[C@@H](C)[C@@H](CN(C)C(=O)Nc2ccc(F)cc2)O3)cc1 | 17 | -27[16.7 µM] | · | · | · | ·
C[C@@H]1CN([C@H](C)CO)C(=O)c2cc(NC(=O)CCC(F)(F)F)ccc2O[C@@H](C)CCCCO[C@@H]1CN(C)Cc1ccc(Cl)c(Cl)c1 | 81* | 11[16.7 µM] | · | · | · | ·
CN(C)CC(=O)N[C@H]1CC[C@H](CCNC(=O)Nc2ccc(F)cc2)O[C@@H]1CO | -15 | 10[16.7 µM] | · | · | · | ·
CN(C)CCCNC(=O)[C@H]1[C@H](CO)[C@H]2Cn3c(ccc(-c4ccc(F)cc4)c3=O)[C@H]2N1C | -11 | · | · | · | · | ·
COc1cccc(S(=O)(=O)NCC(=O)Nc2ccc(C(C)(C)C)cc2)c1 | 88* | · | 0 | -6 | 9 | 1
CCCc1nc2c(=O)n(C)c(=O)nc-2n(C)n1 | 104* | 69* | · | 90* | 97* | -20
CC(=O)OCCN(C)c1cc(SC(C)C)c2nonc2c1[N+](=O)[O-] | 23 | 7 | 16 | -1 | 6 | 4
Cc1noc(C(=O)NCc2ccccc2)c1Cl | -3 | 9 | · | -2 | -5 | 1
CN=c1scc(C)n1/N=C/c1ccc(O)cc1O | · | · | · | 35 | -6 | -17
COc1ccccc1C#Cc1ccc([C@H]2[C@H](C#N)N(C(=O)C3CCC3)[C@H]2CO)cc1 | 106* | 4[16.7 µM] | · | · | · | ·
C[C@@H]1CN([C@H](C)CO)C(=O)Cc2cc(NC(=O)Nc3cccc4ccccc34)ccc2O[C@H]1CN(C)Cc1ccc2c(c1)OCO2 | -8 | · | · | · | · | ·
CO[C@H]1CN(C)C(=O)c2ccc(NC(=O)C3CCCCC3)cc2OC[C@H](C)N(Cc2cccnc2)C[C@H]1C | 11 | -10[16.7 µM] | · | · | · | ·
SMILES | PAX8 inh HTS | HIV Env fusion | NSD2 inh | LMP1 NFkB inh | Shn3 3UTR inh | Glyco luc inh
CCOc1cc(/C=C2\CN(C)C/C(=C\c3ccc(O)c(OCC)c3)C2=O)ccc1O | 5 | -310 | · | -109 | 96* | -18
C[C@@H]1CCCCO[C@@H](CN(C)Cc2ccc(Cl)c(Cl)c2)[C@@H](C)CN([C@H](C)CO)C(=O)c2cc(NC(=O)Nc3ccccc3)ccc2O1 | 14 | -33[16.7 µM] | · | · | 10 | -3
CC(=O)N1[C@@H]2Cn3c(ccc(-c4ccccc4)c3=O)[C@H]1[C@@H](C(=O)N1CCCCC1)[C@@H]2CO | -8 | · | · | · | · | ·
Cc1ccc(S(=O)(=O)N(C)C[C@@H]2Oc3ccc(NS(=O)(=O)c4c(C)noc4C)cc3C(=O)N([C@@H](C)CO)C[C@H]2C)cc1 | -12 | -3[16.7 µM] | · | · | · | ·
COc1ccc(CCN(C)c2ccc(S(=O)(=O)N3CCCC3)cc2[N+](=O)[O-])cc1OC | -6 | 50 | 32 | 2 | 25 | 1
C[C@H](CO)N1C[C@H](C)[C@H](CN(C)C(=O)Nc2ccc(C(F)(F)F)cc2)Oc2ccc(NS(C)(=O)=O)cc2C1=O | -14 | 17[16.7 µM] | · | · | · | ·
O=C(Nc1ccncc1)c1ccc(Cl)c(S(=O)(=O)N2CCc3ccccc32)c1 | 49 | 90* | -1 | 13 | 89* | 1
OC(CNCCC1C=Nc2ccccc21)Cn1c2ccc(Cl)cc2c2cc(Cl)ccc21 (stereo not given) | -11 | 3 | -1 | -54 | 93* | -16
COc1ccc(-n2c(C)c(C(C)=O)c3cc(O)ccc32)cc1 | · | · | -1 | 57* | 6 | -12
COc1ccccc1CNC(=O)C1CCCN1S(=O)(=O)c1cccc2cccnc12 (stereo not given) | 8 | 57* | · | 2 | -7 | -1
CCOC(=O)C(C)(C)Sc1ncnc2nc[nH]c12 | · | 16 | 2 | 10 | -13 | 0
C[C@H](CO)N1C[C@H](C)[C@@H](CN(C)S(C)(=O)=O)Oc2ccc(NC(=O)CCCN(C)C)cc2C1=O | -5 | -2[16.7 µM] | · | · | · | ·
CC(C)NC(=O)Nc1ccc2c(c1)C(=O)N([C@@H](C)CO)C[C@@H](C)[C@H](CN(C)Cc1ccc(Cl)c(Cl)c1)OCCCC[C@@H](C)O2 | 21 | -38[16.7 µM] | · | · | · | ·
O=C1Nc2ccccc2C1=Nc1ccccc1-c1ccccc1 | 9 | -10 | · | 78* | 13 | 16
Cc1ccccc1OCC(=O)Nc1ccccc1-c1ccccc1NC(=O)COc1ccccc1C | 43 | 64* | 20 | -3 | 3 | -10
COc1cc(/C=C(\C#N)c2ccccn2)ccc1OCc1ccccc1Cl | -13 | 5 | -3 | 70* | 10 | -6
O=C(/C=C/Nc1ccccc1Br)c1ccccn1 | · | · | 4 | 74* | 90* | -17
C[C@@H]1CCCCO[C@H](CN(C)Cc2ccc(Cl)c(Cl)c2)[C@@H](C)CN([C@@H](C)CO)C(=O)c2cc(NC(=O)Nc3ccc(F)cc3)ccc2O1 | 89* | ? | · | · | · | ·
C[C@H](CO)N1C[C@H](C)[C@H](CN(C)CC2CCCCC2)OCCCC[C@H](C)Oc2ccc(NC(=O)Nc3ccccc3)cc2C1=O | 97* | -7[16.7 µM] | · | · | · | ·
CCCNC(=O)N1C[C@@H](C)[C@H](OC)CN(C)C(=O)c2ccc(NC(=O)CC)cc2OC[C@H]1C | -17 | · | · | · | · | ·
